For 26 molecules, residual activity results are on record in ChEMBL document CHEMBL2218924, “A broad activity screen in support of a chemogenomic map for kinase signalling research and drug discovery” (Biochem J, 2013).

Each structure is given as a SMILES string.

The target of assay [1] is T1, Mitogen-activated protein kinase 12 (Homo sapiens) (UniProt P53778).
T1 sequence (whole entry): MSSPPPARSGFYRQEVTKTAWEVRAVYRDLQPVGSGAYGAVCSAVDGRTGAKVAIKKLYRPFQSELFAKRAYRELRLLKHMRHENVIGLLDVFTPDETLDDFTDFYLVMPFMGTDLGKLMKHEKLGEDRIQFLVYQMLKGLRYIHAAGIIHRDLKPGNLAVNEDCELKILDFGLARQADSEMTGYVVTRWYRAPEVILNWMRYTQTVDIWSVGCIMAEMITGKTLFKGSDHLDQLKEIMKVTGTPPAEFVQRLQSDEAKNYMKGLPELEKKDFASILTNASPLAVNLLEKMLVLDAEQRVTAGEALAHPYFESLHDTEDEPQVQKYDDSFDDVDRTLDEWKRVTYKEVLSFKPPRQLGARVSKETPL
The conditions noted are these: at 1 µM.

Assay [2] concerns the target T1, Mitogen-activated protein kinase 12 (Homo sapiens). To be noted: at 10 µM.
Assay [3] concerns the target T2, Tyrosine-protein kinase receptor TYRO3 (Homo sapiens) (UniProt Q06418).
T2 sequence (whole entry): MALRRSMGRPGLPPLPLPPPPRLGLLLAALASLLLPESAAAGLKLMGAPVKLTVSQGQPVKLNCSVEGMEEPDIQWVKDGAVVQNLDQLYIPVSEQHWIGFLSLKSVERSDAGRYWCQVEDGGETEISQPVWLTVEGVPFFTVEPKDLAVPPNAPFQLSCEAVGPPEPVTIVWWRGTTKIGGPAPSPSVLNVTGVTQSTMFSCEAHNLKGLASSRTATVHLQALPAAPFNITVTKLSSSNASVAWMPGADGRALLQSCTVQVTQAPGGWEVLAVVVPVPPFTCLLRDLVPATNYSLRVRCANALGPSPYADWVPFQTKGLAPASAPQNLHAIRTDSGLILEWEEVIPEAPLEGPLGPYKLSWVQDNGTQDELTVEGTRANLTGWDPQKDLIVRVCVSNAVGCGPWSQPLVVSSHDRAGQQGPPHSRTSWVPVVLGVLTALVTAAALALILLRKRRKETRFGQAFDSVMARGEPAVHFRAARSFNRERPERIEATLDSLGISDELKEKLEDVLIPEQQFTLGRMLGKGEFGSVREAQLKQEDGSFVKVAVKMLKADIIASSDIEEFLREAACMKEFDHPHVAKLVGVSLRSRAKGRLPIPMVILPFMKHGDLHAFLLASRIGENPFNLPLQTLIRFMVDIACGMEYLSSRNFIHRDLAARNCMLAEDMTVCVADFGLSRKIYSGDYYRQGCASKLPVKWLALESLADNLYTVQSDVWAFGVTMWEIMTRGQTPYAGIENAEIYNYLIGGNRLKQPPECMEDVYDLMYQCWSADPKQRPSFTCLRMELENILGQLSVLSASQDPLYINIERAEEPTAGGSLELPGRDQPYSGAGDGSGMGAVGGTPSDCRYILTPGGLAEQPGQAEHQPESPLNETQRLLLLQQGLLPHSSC
To be noted: at 1 µM.

Assay [4] concerns the target T2, Tyrosine-protein kinase receptor TYRO3 (Homo sapiens). To be noted: at 10 µM.
Assay [5] addresses Ribosomal protein S6 kinase alpha-1 (Homo sapiens) (UniProt Q15418). The conditions noted are these: at 10 µM.
Assay [6] concerns the target Ribosomal protein S6 kinase alpha-3 (Homo sapiens) (UniProt P51812). The conditions noted are these: at 1 µM.
Assay [7] has the same target. To be noted: at 10 µM.
Assay [8] has as its target Ribosomal protein S6 kinase alpha-2 (Homo sapiens) (UniProt Q15349). The conditions noted are these: at 10 µM.
Assay [9] has as its target Ribosomal protein S6 kinase alpha-6 (Homo sapiens) (UniProt Q9UK32). To be noted: at 1 µM.
Assay [10] has the same target. To be noted: at 10 µM.
The target of assay [11] is T3, Serine/threonine-protein kinase Sgk1 (Homo sapiens) (UniProt O00141).
T3 sequence (whole entry): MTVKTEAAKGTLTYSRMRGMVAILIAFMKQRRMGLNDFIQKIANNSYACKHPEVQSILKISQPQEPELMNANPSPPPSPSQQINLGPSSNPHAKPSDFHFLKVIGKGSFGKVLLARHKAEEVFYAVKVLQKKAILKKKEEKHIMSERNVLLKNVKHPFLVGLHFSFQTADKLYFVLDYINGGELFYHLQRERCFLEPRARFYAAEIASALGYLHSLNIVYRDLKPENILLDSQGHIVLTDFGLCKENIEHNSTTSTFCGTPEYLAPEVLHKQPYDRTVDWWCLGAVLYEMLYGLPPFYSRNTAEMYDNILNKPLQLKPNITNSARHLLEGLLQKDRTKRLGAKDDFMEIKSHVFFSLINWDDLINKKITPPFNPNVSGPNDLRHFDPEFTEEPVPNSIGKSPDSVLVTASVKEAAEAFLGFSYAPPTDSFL
To be noted: at 10 µM.

Assay [12] addresses Ribosomal protein S6 kinase alpha-1 (Homo sapiens) (UniProt Q15418). To be noted: at 1 µM.
Assay [13] concerns the target Ribosomal protein S6 kinase alpha-2 (Homo sapiens) (UniProt Q15349). To be noted: at 1 µM.
The target of assay [14] is Mitogen-activated protein kinase 14 (Homo sapiens) (UniProt Q16539). To be noted: at 1 µM.
Mitogen-activated protein kinase 14 (Homo sapiens), sequence (Q16539 whole entry): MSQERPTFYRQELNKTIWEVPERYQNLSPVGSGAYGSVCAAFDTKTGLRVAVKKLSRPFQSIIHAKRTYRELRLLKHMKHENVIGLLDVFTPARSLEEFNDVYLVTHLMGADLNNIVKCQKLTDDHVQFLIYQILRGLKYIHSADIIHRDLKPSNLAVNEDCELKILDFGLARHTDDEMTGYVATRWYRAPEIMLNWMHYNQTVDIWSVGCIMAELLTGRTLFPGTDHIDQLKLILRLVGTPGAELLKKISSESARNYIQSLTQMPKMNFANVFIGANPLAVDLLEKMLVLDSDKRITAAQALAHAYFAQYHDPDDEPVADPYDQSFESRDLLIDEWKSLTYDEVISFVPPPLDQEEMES
Assay [15] has the same target. To be noted: at 10 µM.
In assay [16] the target is Mitogen-activated protein kinase 11 (Homo sapiens) (UniProt Q15759). The conditions noted are these: at 1 µM.
Mitogen-activated protein kinase 11 (Homo sapiens), sequence (Q15759 whole entry): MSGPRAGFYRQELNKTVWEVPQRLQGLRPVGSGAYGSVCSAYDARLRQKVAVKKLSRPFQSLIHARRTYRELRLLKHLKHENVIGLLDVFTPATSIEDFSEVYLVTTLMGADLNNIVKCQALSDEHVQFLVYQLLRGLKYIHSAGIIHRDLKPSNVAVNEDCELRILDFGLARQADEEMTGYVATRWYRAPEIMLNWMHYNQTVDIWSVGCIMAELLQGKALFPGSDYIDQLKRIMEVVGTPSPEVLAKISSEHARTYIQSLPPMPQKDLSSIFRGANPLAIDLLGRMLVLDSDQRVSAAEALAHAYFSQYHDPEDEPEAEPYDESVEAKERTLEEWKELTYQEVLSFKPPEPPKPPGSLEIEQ
Assay [17] shares this target. The conditions noted are these: at 10 µM.
For assay [18], the target named is T4, Mitogen-activated protein kinase 13 (Homo sapiens) (UniProt O15264).
T4 sequence (whole entry): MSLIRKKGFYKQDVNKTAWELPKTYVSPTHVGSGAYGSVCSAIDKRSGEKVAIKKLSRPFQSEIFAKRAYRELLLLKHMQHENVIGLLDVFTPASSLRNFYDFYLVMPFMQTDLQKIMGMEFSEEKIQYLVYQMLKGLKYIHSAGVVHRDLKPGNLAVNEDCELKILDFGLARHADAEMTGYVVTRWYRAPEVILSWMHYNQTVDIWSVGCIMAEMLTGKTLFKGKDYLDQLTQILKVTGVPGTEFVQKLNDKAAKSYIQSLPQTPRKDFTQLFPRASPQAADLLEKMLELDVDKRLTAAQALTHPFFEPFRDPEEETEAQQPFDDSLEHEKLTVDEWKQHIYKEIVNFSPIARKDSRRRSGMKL
The conditions noted are these: at 10 µM.

The target in assay [19] is T3, Serine/threonine-protein kinase Sgk1 (Homo sapiens). The conditions noted are these: at 1 µM.

Ribosomal protein S6 kinase alpha-6 (Homo sapiens), sequence (Q9UK32 whole entry): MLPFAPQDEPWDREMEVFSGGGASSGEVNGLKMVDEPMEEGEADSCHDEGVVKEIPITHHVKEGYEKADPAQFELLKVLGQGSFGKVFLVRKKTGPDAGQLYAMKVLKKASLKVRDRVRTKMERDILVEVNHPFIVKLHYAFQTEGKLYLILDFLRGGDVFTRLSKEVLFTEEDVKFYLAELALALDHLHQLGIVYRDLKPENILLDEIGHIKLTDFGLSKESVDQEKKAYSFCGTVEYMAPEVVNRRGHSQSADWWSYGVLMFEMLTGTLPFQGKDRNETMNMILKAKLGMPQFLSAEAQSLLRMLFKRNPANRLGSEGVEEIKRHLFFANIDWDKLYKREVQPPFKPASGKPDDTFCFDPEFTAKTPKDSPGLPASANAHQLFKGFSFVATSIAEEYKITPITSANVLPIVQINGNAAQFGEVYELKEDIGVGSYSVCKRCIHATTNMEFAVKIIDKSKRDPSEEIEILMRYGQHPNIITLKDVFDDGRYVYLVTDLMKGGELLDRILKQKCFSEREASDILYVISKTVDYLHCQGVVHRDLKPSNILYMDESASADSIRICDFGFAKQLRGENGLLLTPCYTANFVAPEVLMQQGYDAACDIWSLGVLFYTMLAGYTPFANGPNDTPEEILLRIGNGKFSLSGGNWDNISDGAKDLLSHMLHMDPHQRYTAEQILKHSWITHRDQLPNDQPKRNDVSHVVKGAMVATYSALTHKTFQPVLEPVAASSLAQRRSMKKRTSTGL
Ribosomal protein S6 kinase alpha-1 (Homo sapiens), sequence (Q15418 whole entry): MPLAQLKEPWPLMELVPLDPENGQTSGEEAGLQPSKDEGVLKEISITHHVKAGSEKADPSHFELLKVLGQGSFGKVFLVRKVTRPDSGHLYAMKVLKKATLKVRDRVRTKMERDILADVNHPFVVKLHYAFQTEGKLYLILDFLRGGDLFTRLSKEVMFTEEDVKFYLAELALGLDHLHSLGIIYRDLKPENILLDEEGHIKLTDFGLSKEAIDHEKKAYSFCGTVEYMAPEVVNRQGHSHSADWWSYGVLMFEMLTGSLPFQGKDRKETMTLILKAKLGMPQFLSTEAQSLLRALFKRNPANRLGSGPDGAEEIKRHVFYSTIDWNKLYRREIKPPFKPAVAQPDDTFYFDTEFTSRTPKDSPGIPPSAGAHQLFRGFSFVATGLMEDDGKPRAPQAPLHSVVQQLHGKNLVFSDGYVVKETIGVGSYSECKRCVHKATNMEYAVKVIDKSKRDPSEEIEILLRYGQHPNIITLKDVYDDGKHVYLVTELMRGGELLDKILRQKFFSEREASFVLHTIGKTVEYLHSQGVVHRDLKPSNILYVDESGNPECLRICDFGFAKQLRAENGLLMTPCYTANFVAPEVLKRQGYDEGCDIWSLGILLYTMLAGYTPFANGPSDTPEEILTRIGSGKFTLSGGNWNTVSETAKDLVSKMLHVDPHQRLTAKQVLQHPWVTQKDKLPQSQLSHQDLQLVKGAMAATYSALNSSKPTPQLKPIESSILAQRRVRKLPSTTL
Ribosomal protein S6 kinase alpha-2 (Homo sapiens), sequence (Q15349 whole entry): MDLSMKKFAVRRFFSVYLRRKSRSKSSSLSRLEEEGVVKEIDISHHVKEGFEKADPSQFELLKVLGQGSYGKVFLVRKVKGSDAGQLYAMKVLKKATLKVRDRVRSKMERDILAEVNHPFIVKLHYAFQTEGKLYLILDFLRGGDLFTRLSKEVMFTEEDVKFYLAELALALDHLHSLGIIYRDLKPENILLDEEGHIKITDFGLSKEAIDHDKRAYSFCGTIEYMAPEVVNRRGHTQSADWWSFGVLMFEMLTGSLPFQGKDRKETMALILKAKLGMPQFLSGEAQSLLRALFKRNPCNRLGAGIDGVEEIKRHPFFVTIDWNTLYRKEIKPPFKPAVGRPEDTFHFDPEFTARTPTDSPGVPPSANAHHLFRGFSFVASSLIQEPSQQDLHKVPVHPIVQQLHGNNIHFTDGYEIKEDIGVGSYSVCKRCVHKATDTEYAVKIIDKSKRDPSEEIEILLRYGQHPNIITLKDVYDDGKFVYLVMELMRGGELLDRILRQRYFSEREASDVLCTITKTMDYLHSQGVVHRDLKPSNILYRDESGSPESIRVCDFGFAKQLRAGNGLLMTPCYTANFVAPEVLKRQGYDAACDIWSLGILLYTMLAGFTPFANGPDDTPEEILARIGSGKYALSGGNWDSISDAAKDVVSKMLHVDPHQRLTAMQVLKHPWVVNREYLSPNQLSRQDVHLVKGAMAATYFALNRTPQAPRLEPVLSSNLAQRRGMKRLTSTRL
Ribosomal protein S6 kinase alpha-3 (Homo sapiens), sequence (P51812 whole entry): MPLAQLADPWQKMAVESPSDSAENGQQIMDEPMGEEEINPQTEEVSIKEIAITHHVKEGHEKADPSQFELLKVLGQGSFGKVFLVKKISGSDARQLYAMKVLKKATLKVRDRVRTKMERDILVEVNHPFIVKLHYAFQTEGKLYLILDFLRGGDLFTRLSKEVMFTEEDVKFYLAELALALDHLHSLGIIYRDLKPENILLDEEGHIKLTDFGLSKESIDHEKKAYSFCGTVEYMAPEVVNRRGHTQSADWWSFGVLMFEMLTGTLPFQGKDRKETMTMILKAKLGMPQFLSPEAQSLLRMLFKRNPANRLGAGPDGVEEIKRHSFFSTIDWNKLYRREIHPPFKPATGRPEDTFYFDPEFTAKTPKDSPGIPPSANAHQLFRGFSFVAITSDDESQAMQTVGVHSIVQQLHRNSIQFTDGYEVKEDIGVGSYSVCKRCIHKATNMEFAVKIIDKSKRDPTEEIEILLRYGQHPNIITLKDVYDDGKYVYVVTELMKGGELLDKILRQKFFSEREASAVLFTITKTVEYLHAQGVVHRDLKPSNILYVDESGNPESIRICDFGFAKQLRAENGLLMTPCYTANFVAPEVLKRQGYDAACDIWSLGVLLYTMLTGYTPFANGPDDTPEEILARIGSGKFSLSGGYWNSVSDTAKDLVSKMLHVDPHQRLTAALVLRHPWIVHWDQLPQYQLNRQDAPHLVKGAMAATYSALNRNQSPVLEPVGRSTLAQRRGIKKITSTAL

Take `O=C(Nc1cccc(Nc2nccc(Nc3cccc(C(F)(F)F)c3)n2)c1)C1CC1`: the residual activity was 98% in assay [1] and 95% in assay [2].

`c1cc(-c2cnn3cc(-c4ccc(OCCN5CCCCC5)cc4)cnc23)ccn1`: the residual activity in assay [3] stood at 104%; in assay [4], 67%; in [5], 74%; in assay [6], 46%; in assay [7] it was 28%; in assay [8], 50%. Moreover, the residual activity in assay [9] came out at 68%; in assay [10] it was 63%; in [11], 66%.

For the molecule `O=c1[nH]c2ccccc2n1C1CCN(Cc2ccc(-c3nc4cc5[nH]cnc5cc4nc3-c3ccccc3)cc2)CC1`, the residual activity was determined as 91% in assay [3]; 91% in assay [4]; 117% in assay [12]; 84% in assay [5]; 68% in assay [6]; 35% in assay [7]. In addition, the residual activity in assay [13] came to 108%; in assay [8], 93%; in assay [9], 106%; in [10], 109%; in assay [14], 75%; in assay [15] it was 113%. Also, the residual activity in assay [16] was found to be 100%; in [17] it was 103%; in [1] it was 108%; in [2] it was 82%; in assay [18], 91%; in assay [19] it was 106%. Further, in assay [11], the residual activity was 68%.

In the case of `Cc1nc(-c2ccccc2)c(-c2ccncc2)o1`, the residual activity was 106% in assay [1] and 103% in assay [2].

Regarding `Cc1ccc(NC2=CC(=O)c3sc(C)nc3C2=O)cc1`, the results for the residual activity in assay [1] and in assay [2] were 87% and 102%, respectively.

Consider `O=C1NC(=O)C(c2c[nH]c3ccccc23)=C1c1c[nH]c2ccccc12`, for which the residual activity in assay [1] came to 99%; in assay [2], 51%.

For `CN(C)CCCn1cc(C2=C(c3c[nH]c4ccccc34)C(=O)NC2=O)c2ccccc21`, the residual activity in [1] turned out to be 125%; in assay [2], 131%.

With `COc1ccc(Cl)cc1NC(=O)Nc1cc(C)nc2ccccc12`, the results for the residual activity in assay [1] and in assay [2] were 95% and 85%, respectively.

As for `CCOC(=O)c1c(C)[nH]c(/C=C2\C(=O)Nc3ccccc32)c1C`, the figures for the residual activity in assay [1] and in assay [2] were 99% and 95%, respectively.

On to `NCCNc1ncc(C(N)=O)c(Nc2cccc(C(F)(F)F)c2)n1`, for which the residual activity in assay [1] worked out at 103%; in assay [2], 106%.

In the case of `O=C1C(Cl)=C(N2C(=O)CCC2=O)C(=O)c2ccccc21`, the figures for the residual activity in assay [1] and in [2] were 96% and 99%, respectively.

As for `CCC(=O)Nc1ccc2ncnc(Nc3cccc(Br)c3)c2c1`, the residual activity in assay [1] turned out to be 101%; in assay [2] it was 93%.

For `COc1cc2ncnc(Nc3cccc(Cl)c3)c2cc1OC`, the residual activity was 116% in assay [1] and 103% in assay [2].

As for `O=[N+]([O-])c1ccc(-c2nc(-c3ccc(F)cc3)c(-c3ccncc3)[nH]2)cc1`, the residual activity in assay [1] worked out at 101%; in assay [2] it was 93%.

Regarding `N#C/C(=C1/Nc2ccccc2S1)c1ccnc(NCCc2cccnc2)n1`, the residual activity in assay [1] was found to be 96%; in assay [2] it was 72%.

As to `Ic1cccc(CSc2nnc(-c3ccncc3)o2)c1`, the residual activity in assay [1] is 88%; in assay [2] it was 93%.

Regarding `COc1cc2ncnc(Nc3ccc(Oc4ccccc4)cc3)c2cc1OC`, the residual activity came to 108% in [1] and 101% in assay [2].

On to `Nc1n[nH]c2nnc(-c3c(-c4ccccc4)nn4ccccc34)cc12`, for which the figures for the residual activity in assay [1] and in assay [2] were 91% and 69%, respectively.

Turning to `O=C1c2ccccc2-[n+]2ccc3c([nH]c4ccccc43)c21`, the residual activity in assay [1] was 89%; in [2], 100%.

With `CCCC(=O)Oc1ccc2[nH]c(C(=O)c3cc4ccccc4[nH]3)cc2c1`, the results for the residual activity in [1] and in assay [2] were 96% and 98%, respectively.

In the case of `CO[C@H]1C[C@@H]2CC[C@@H](C)[C@@](O)(O2)C(=O)C(=O)N2CCCC[C@H]2C(=O)O[C@H]([C@H](C)C[C@@H]2CC[C@@H](O)[C@H](OC)C2)CC(=O)[C@H](C)/C=C(\C)[C@@H](O)[C@@H](OC)C(=O)[C@H](C)C[C@H](C)/C=C/C=C/C=C/1C`, the results for the residual activity in assay [1] and in assay [2] were 95% and 94%, respectively.

Take `CC#CC(=O)Nc1cc2c(Nc3ccc(F)c(Cl)c3)ncnc2cn1`: the values for the residual activity in assay [1] and in [2] were 103% and 95%, respectively.

Consider `O=C1Nc2cc(Br)ccc2/C1=C1/Nc2ccccc2/C1=N\O`, for which the residual activity in assay [1] was found to be 95%; in assay [2] it was 94%.

For `CC(C)n1cnc2c(NCc3ccccc3)nc(NCCCO)nc21`, the residual activity came out at 100% in assay [1] and 101% in assay [2].

Take `COc1cc2ncnc(N3CCN(C(=O)Nc4ccc(Oc5ccccc5)cc4)CC3)c2cc1OC`: the results for the residual activity in assay [1] and in [2] were 93% and 99%, respectively.

Consider `O=c1cc(-c2cccc3c2Sc2ccccc2S3)oc(N2CCOCC2)c1`, for which the residual activity is 104% in assay [1] and 101% in assay [2].
